HIF-2a inh – HIF-2a reporter inhibitors, primary screen, luminescence, 786-0 RCC cells | 786-0 RCC cells HIF-2a reporter, luciferase luminescence, overnight | inhibition, % at 18.8 µM | 360,000 compounds, 0.72% hits;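 active = inhibition of the luminescence signal of 40% or more relative to plate controls, in a single-dose primary screen at 18.75 µM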
Peg3 prom inh-1 – Peg3 promoter-driven luciferase inhibitors, primary screen, cell-based, HeLa, luciferase luminescence | HeLa PEG-Prom luciferase reporter, overnight | inhibition, % at 20 µM | 360,000 compounds, 1.7% hits | AID 588405, 2011;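 active = inhibition of at least 50% at 20 µM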
TWEAK-Fn14 inh – inhibitors of TWEAK-Fn14 signaling, primary screen, luciferase reporter cells, uHTS; TWEAK-stimulated Fn14 reporter cells, luciferase luminescence, 8 h; inhibition, % at 10 µM; AID 1159606, 2016; 360,000 compounds, 2% hits; in the data active = inhibition above about 50%
KKLEB tox – cytotoxicity in KKLEB CF airway cells, primary screen, cytotoxicity control for CF NF-kB inhibitor project, cell-based, uHTS, fluorescence assay plates | KKLEB CF airway cells viability, ATPlite luminescence, overnight; stronger effect = lower value; cells stimulated with P. aeruginosa culture filtrate | activity change (cytotoxicity), % at 5 µM | 360,000 compounds, 0.36% hits;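 active = corrected activity change at or below -50% at 5 µM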
TROY NFkB inh – inhibitors of TROY-driven NF-kB signaling, primary screen, Q293 LMP1-TROYcd cells, NF-kB luciferase, uHTS | AID 1347056, 2019 | Q293 LMP1-TROYcd NF-kB luciferase reporter, 4 h | inhibition, % at 10 µM | 360,000 compounds, 0.98% hits;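 active = compounds whose plate-normalised and pattern-corrected inhibition of the luciferase reporter signal at the single screening dose is 50% or more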
CF NFkB inh – inhibitors of PAF-induced NF-kB signaling, primary screen, cell-based, GFP fluorescence, uHTS. KKLEB NF-kB-GFP reporter, GFP fluorescence overnight. inhibition, % at 5 µM. 360,000 compounds, 0.86% hits. AID 588850, 2011;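 active = at least 50% inhibition at 5 µM, scaled per plate between neutral and stimulator controls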;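 also: PAF is a Pseudomonas aeruginosa culture filtrate used as stimulus; plate controls were PAF-stimulated DMSO wells for no effect and unstimulated DMSO wells for full effect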
Peg3 prom inh-2 – Peg3 promoter reporter inhibitors, retest, confirmation, cell-based, HeLa, luciferase reporter, single concentration | 1,300 compounds, 84% hits | shares compounds with Peg3 prom inh-1 | inhibition, % at 20 µM | HeLa PEG-Prom luciferase reporter, luminescence, overnight;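 active = at 20 µM dose, 40% or more inhibition averaged across four replicates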
An asterisk follows results filed as active; . = no result shown. Rows were chosen to be rich in hits. Some 3.9% of all compounds tested hit in one or more screens of this group.

SMILES | HIF-2a inh | Peg3 prom inh-1 | TWEAK-Fn14 inh | KKLEB tox | TROY NFkB inh | CF NFkB inh | Peg3 prom inh-2
CCOC(=O)[C@]12Cc3cc(C)ccc3[C@H]1N(Cc1ccccc1)C(=O)c1ccccc12 | 17.3 | 65.1* | 20.8 | 15.4 | -2.6 | -24.5 | 33.7
O=[N+]([O-])c1cc(Cl)c(Cl)cc1Cl | 15.5 | 0.4 | 11.5 | 5.4 | -8.8 | -12.6 | .
CCOC(=O)c1c(-n2c(C)cc(C=C3C(=O)NC(=S)NC3=O)c2C)sc2c1CCCC2 | 77.2* | 108.8* | 2.9 | 4.6 | -3.2 | 34.4 | 62.2*
COC(COC(N)=O)C1=C(N2CC2)C(=O)C(C)=C(N2CC2)C1=O (stereo not drawn) | -4.6 | 97.9* | -5.9 | -37.3 | 2.5 | 88.6* | 97.2*
CC1(C)CC2CCC(O)C2C(CCO)N1 (stereo not drawn) | 1.1 | -24.3 | 19.4 | 14.5 | 7.8 | 6.8 | .
CCOC(=O)[C@]12Cc3ccccc3[C@H]1N(C(C)C)C(=O)c1cc(OC)ccc12 | 21.2 | . | 10.1 | . | 10.8 | . | .
CCC(CC)N1CCN(C(=O)Cc2ccccc2)CC1 | -1.7 | 2.9 | -13.2 | -12.5 | 2.9 | 17.0 | .
CN1CCN(c2ccc([N+](=O)[O-])c3cccnc23)CC1 | 8.1 | -37.0 | -32.2 | -0.1 | -41.6 | 4.7 | .
O=[N+]([O-])c1ccc(NC2CCN(Cc3ccccc3)CC2)c2ccncc12 | 28.7 | 67.3* | 34.9 | -8.5 | 2.0 | -17.8 | 77.7*
Cc1[nH]nc2ccc(-c3cncc(OC[C@@H](N)Cc4c[nH]c5ccccc45)c3)cc12 | 74.9* | 99.5* | 98.0* | -87.4* | 77.2* | 85.2* | .
Cc1cc(C)cc(N2C(=O)NC(=O)/C(=C\c3cccn3-c3ccc(Cl)cc3)C2=O)c1 | 15.0 | 104.2* | 103.0* | 3.8 | 52.9* | 20.1 | 56.0*
COc1ccc(-n2c(/C=C/c3ccc(O)c(OC)c3)nc3ccccc3c2=O)cc1 | 24.1 | 55.5* | 41.1 | -26.9 | 7.8 | 33.4 | 68.8*
COc1ccc(CN2C(=O)NC(=O)/C(=C\c3ccco3)C2=O)cc1 | 42.0* | 29.1 | 19.5 | -12.8 | 14.9 | 23.2 | .
Oc1cc(Cl)ccc1Oc1ccc(Cl)cc1Cl | -1.5 | 39.7 | 49.8 | -4.1 | 51.1* | 35.0 | .
CCCCn1c(=O)c(C(=O)NCc2ccncc2)c(O)c2ccccc21 | 24.5 | 9.0 | 56.2* | -5.4 | 22.6 | -0.5 | .
COC(=O)C1=C(c2ccccc2)C[C@@H]2CC[C@H]1N2C(=O)NC(C)C | 10.2 | 5.0 | -8.1 | -4.7 | -7.3 | 3.1 | .
Nc1c(C(=O)NCCN2CCOCC2)c2nc3ccccc3nc2n1Cc1ccccc1 | 19.6 | 27.5 | 22.0 | -18.9 | 8.3 | 7.8 | .
CC[C@@H](O)C[C@H]1CCC[C@@]2(C[C@@H]3OC(=O)/C=C/[C@@](C)(O)[C@@H](O)[C@H](C)[C@@H](O)[C@H](OC4CCC(N(C)C)C(C)O4)[C@@H](O)[C@](C)(O)CCCCC/C=C/[C@@H]4CC(C)(C)O[C@@]4(O)C[C@H](O2)[C@H]3C)O1 (stereo partly drawn) | -15.2 | 89.2* | 60.5* | 8.2 | 48.1 | 27.8 | 92.5*
CCC1(OC(=O)CN)C(=O)OCc2c1cc1n(c2=O)Cc2cc3ccccc3nc2-1 (stereo not drawn) | 33.9 | 83.5* | 81.6* | -33.5 | 68.9* | 79.2* | 72.6*
Cc1ccc(-n2c(=S)[nH]c3ccccc3c2=O)cc1F | -217.1 | -191.5 | -30.6 | -5.8 | -23.6 | -27.1 | .
O=c1[nH]c(=O)n(CCc2ccccc2)c(O)c1C=NCCN1CCNCC1 | 10.7 | -6.1 | -29.5 | -0.6 | -1.3 | 7.1 | .
O=[N+]([O-])c1cc(F)c(N2CCCCCC2)cc1N1CCNCC1 | -3.3 | 98.8* | 3.4 | -23.4 | -2.8 | 25.6 | 97.3*
O=C1NC(=S)NC(=O)C1=Cc1cccn1-c1ccc(O)cc1 | 55.7* | 70.8* | 71.4* | 2.1 | 48.8 | 25.5 | 49.1*
CC/C(=N\NC(=O)c1ccccc1O)c1c(O)n(C2CCCCC2)c(=O)[nH]c1=O | 9.3 | -12.9 | 10.3 | -16.4 | -13.6 | 15.5 | .
COc1ccc(CCn2c(O)c(C=Nc3ccc(F)cc3)c(=O)[nH]c2=O)cc1OC | 21.1 | 15.7 | -5.3 | 2.3 | 34.9 | -8.7 | .
SMILES | HIF-2a inh | Peg3 prom inh-1 | TWEAK-Fn14 inh | KKLEB tox | TROY NFkB inh | CF NFkB inh | Peg3 prom inh-2
Cc1ccc(O)c(C(=O)c2cc(C(=O)NCc3ccccc3)c(=O)n(Cc3ccccc3)c2)c1 | 25.4 | 27.3 | 4.1 | -11.3 | 15.9 | -0.9 | .
CCCCCn1c(=O)c(C(=O)Nc2ccccc2S(N)(=O)=O)c(O)c2ccccc21 | 7.5 | 24.8 | 59.0* | -17.1 | 36.2 | 0.9 | .
CCCCn1c(O)c(C(=O)/C=C/c2ccc3c(c2)OCO3)c(=O)[nH]c1=O | 19.4 | -0.5 | -0.9 | -11.9 | -4.2 | -20.0 | .
Cc1cc(C)c(C)c(C(O)(C(=O)O)c2ccccc2)c1C (stereo not drawn) | 4.5 | -8.5 | 2.9 | -7.9 | -1.2 | -9.7 | .
COc1cccc(C(c2nnnn2-c2c(C)cccc2C)N2CCC(n3c(=O)[nH]c4ccccc43)CC2)c1OC (stereo not drawn) | -4.2 | 57.5* | -15.0 | -6.1 | 16.9 | 20.1 | 41.9*
CCCCn1nnnc1C(CCSC)N1CCC(n2c(=O)[nH]c3ccccc32)CC1 (stereo not drawn) | -8.3 | 51.8* | 17.0 | 9.3 | -4.6 | -23.3 | 67.8*
CC1CN=C(Nc2ccc(F)c(Cl)c2)S1 (stereo not drawn) | -23.0 | -29.4 | -4.4 | -12.1 | -11.1 | 13.9 | .
COc1ccccc1C=C1C(=O)NC(=S)NC1=O | 3.2 | -1.8 | 0.3 | 13.5 | 2.7 | -25.9 | .
Brc1ccc2[nH]cc(/C=N/N3CCCCC3)c2c1 | -23.5 | -3.3 | -1.0 | 5.5 | -5.8 | -19.2 | .
CCOC(=O)c1ccc(NC(=O)N2C[C@@H]3C[C@@H](C2)c2cccc(=O)n2C3)cc1 | 5.0 | 6.0 | 12.3 | 13.0 | -8.2 | -5.1 | .
Cc1ccc(N2C(=O)NC(=O)/C(=C\C=C\c3ccco3)C2=O)cc1 | 42.2* | 46.7 | 17.2 | -5.5 | 2.2 | 52.1* | .
CSc1ccccc1NP1(=O)OCC(C)([N+](=O)[O-])CO1 (stereo not drawn) | 13.2 | -8.6 | -2.9 | -16.4 | -9.0 | 24.4 | .
